# Screening results from PubChem.
# FMDV inh: High Throughput Screening for Foot and Mouth Disease Virus Antivirals; FMDV antiviral cell-based qHTS; Potency, µM (doses to about 57.9 µM), inactives show at the top dose activity change, negative = inhibition, hits mostly inhibitors; 410,000 tested, 1.2% active; AID 1159524, 2015; calls by dose curve; tested in HEK293T cells; also: read-out not given here; potency is read from the fitted curve at half-maximal effect; nearly all actives have a fitted effect of over 45% in size
# HCMV antiviral: qHTS Assay for inhibitors of the human cytomegalovirus (HCMV). HFF cells, HCMV-luciferase reporter, 72 h; hits give low values. activity change, negative = inhibition, % at 57.5 µM. 410,000 tested, 4.5% active. AID 1259415, 2018; in the data active = activity change below about -60%; inconclusive = no clear call, values can overlap the other calls; inactive = above about -39%
#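 Two compound doses tested in HFFs infected with HCMV-luciferase, MOI 1 PFU/cell, 72 h at 37C. Lysate luminescence read with OneGlo; data normalized against buffer-only and 10uM Salinomycin inhibitor controls.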
# Lassa entry inh: qHTS for Inhibitors of binding or entry into cells for Lassa Virus. 300,000 tested, 1.2% active. Potency, µM (highest dose often 37.9 µM), for inactives: at the top dose activity change, negative = inhibition, usual class: inhibitors. Lassa virus pseudotype entry inhibition, cell reporter. AID 540256, 2011; calls by dose curve; tested in HEK293 cells; also: potency is read from the fitted curve at half-maximal effect; nearly all actives have a fitted effect of over 50% in size
# Marburg entry inh: qHTS for inhibitors of binding or entry into cells for Marburg Virus; 300,000 tested, 1.8% active; Marburg virus pseudotyped entry inhibition, cell reporter; AID 540276, 2011; Potency, µM (highest dose often 37.8 µM), inactives show at the highest dose activity change, negative = inhibition, most hits filed as inhibitors; calls by dose curve; tested in HEK293 cells; also: potency is read from the fitted curve at half-maximal effect
# HCV inhibitor: qHTS Assay for Inhibitors of Hepatitis C Virus (HCV); AID 651820, 2012; 340,000 tested, 3.4% active; Huh7.5.1 HCVcc-Cre infection, luciferase reporter, 44 h; Potency, µM (doses to about 41.8 µM), for the others: at the top dose activity change, negative = inhibition, hits mostly inhibitors; active = well fitted inhibition curve with a large enough effect; inconclusive = small, poorly fitted or top-dose-only effect, or another doubt; inactive = no such curve, though single readings can be large or run the other way; also: potency is read from the fitted curve at half-maximal effect
#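 Luciferase read-out (15 sec integration) after a 15 min room-temperature substrate step quantifies HCVcc-Cre infection. Cells, 1,000 per well, had compound added 4 h post-plating, then virus at ~0.5 moi, and were cultured 44 h.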
# * hit, by the source's call; u = inconclusive; x = no result given; + = active, no number; ! = not confirmed by another sample; [ ] = remark or other dose. Shown are actives, neighbours in structure and some others; about 7.9% of the full set was active somewhere. % is scaled to controls: 0 for no effect and ±100 for the full control effect.
SMILES,FMDV inh,HCMV antiviral,Lassa entry inh,Marburg entry inh,HCV inhibitor
Cc1ccc(-c2csc(N/N=C/c3ccco3)n2)cc1,56%,29,u,u,u
NS(=O)(=O)c1ccc(CCNc2ccc(C(F)(F)F)cn2)cc1,-9%,-77*,x,-1%[46.1 µM],15%
CC(=O)c1ccc(NC(=O)CC2Nc3cc(C)c(C)cc3NC2=O)cc1 (stereo not drawn),-14%,-15,14%[46.1 µM],u,x
O=C(O)COc1ccc(-c2nccc(-c3ccccn3)n2)cc1,u,-71*,u,-14%[46.1 µM],5%
CC(=O)NC(c1ccc2ccccc2c1)c1ccc2cccnc2c1O (stereo not drawn),-13%,-98*,u,u,2.5µM*
CCCNC(=O)CCn1c(-c2ccc(C)cc2)cc(C(=O)OCC)c1C,-13%,6,-8%,-17%,9%
O=C(c1cccs1)N1C[C@@H](n2cc(C3CC3)nn2)[C@@H](O)C[C@@H]1c1ccc(Cl)cc1,x,x,8%[46.1 µM],x,x
CSc1ccccc1-c1nnc(-c2ccccc2)o1,-12%,88,-29%,-8%,8.9µM*
CC1(C)Cc2c(C#N)c(N3CCN(C(=O)c4ccco4)CC3)nc(-c3ccco3)c2CS1,-26%,18,-9%,-11%,8.9µM*
Cn1c(N)c(C(=O)COC(=O)/C=C/c2ccc(Cl)cc2)c(=O)n(C)c1=O,u,-30,11%,-23%,-30%
O=c1c(-c2cccs2)nc2cncnc2n1Cc1ccccc1,4%,x,x,x,x
[O-]/C(=C(\C(=S)Nc1ccc(Cl)cc1)[n+]1ccccc1)c1ccc(OC(F)F)cc1,-16%,u,x,x,11µM*
COc1ccc(NC(=O)c2ccccn2)cc1,11µM*,x,u,u,6%
Cc1ccc(Oc2nc(-c3ccccc3)ncc2S(=O)(=O)c2ccc(C)cc2)cc1,0%,69,u,13%,5.6µM*
O=C(CN1C(=O)NC2(CCCC2)C1=O)Nc1nc(-c2ccccc2)cs1,-13%,1,19%,4%[46.1 µM],u
Cc1ccc(S(=O)(=O)NC(CC(C)C)C(=O)NCC(c2ccco2)N2CCCCC2)cc1 (stereo not drawn),10µM*,x,x,x,-5%
Nc1c(C(=O)NCCN2CCOCC2)c2nc3ccccc3nc2n1-c1ccc2c(c1)OCO2,x,u,7%,7%,2%
O=C1NC(Cc2ccccc2)c2nc3ccc(Cl)cc3c(=O)n2-c2ccccc21 (stereo not drawn),x,-8,x,x,12%
O=C(Cn1cnc2c(nnn2Cc2ccc(Cl)cc2)c1=O)c1ccccc1,-10%,-71*,x,x,5%
N=C1/C(=C\c2coc3ccccc3c2=O)C(=O)N=C2SC(c3ccncc3)=NN12,16µM*,28,14%,-3%[46.1 µM],u
Cc1cccc(-n2c(O)c(C=Nc3cc(O)ccc3C)c3ccccc3c2=O)n1,-17%,u,6%,u,5%
Cc1cc(C2=NNC(=NCCc3ccccc3)SC2)c(C)n1CC1CCCO1 (stereo not drawn),-23%,-6,-4%,u,11µM*
CCCN(C(=O)c1cc2c(s1)-c1ccccc1OC2)c1ccccc1F,-15%,-8,x,8%[46.1 µM],x
Cc1ccc(C(=O)NC(=C(Cl)Cl)S(=O)(=O)c2ccc(Cl)cc2)cc1,u,-11,x,x,u
O=C1C=C(NNC(=O)c2ccccc2Br)CCC1,3%,-62*,u,u,2%
SMILES,FMDV inh,HCMV antiviral,Lassa entry inh,Marburg entry inh,HCV inhibitor
CCO[C@H]1OC(C(N)=O)=C[C@@H](c2ccccc2)[C@@H]1CCCO,-3%,9,x,x,14%
Cc1ccc(S(=O)(=O)N2CCN(CC(=O)NC3CCCc4ccccc43)CC2)cc1C (stereo not drawn),u,26,-10%[46.1 µM],u,32µM*
CCC(=O)Nc1ccccc1-c1nc2ccccc2n(CC(=O)c2ccc(C)c(C)c2)c1=O,-14%,-5,11%[46.1 µM],u,x
Cc1nnc(NC(=O)c2ccc(S(=O)(=O)N3CCCCC3C)cc2)o1 (stereo not drawn),-12%,25,1%,-13%,1%
CCC(C)Sc1cc(-c2nc3ccccn3c2NC2CCCCC2)ccc1OC (stereo not drawn),u,-88*!,x,x,u
CCn1cc(C(=O)O)c(=O)c2cc(F)c(N3CCN(S(=O)(=O)c4ccc(NC(=O)OC)cc4)CC3)cc21,-22%,-63*,-4%,u,15%
CC(c1ccco1)N(C(=O)C12CC3CC(CC(C)(C3)C1)C2)c1ccccn1 (stereo not drawn),16%,29,11µM*,u,-16%
COC(=O)C1=CO[C@@H](C)[C@H]2CN3CCc4c([nH]c5ccccc45)[C@@H]3C[C@H]12,u,-68*,x,x,u
Cc1cc(S(=O)(=O)N2CCCCC2CCNC(=O)C(=O)NC2CC2)ccc1F (stereo not drawn),-19%,-39,u,u,-1%
CCCCOC(=O)c1ccc(NC(=O)c2cc3c(=O)n4cccc(C)c4nc3n2C)cc1,-11%,-4,12%[46.1 µM],x,x
Cc1cc(Cl)c(C)c(S(=O)(=O)N2CCN(CC(=O)N3CCOCC3)CC2)c1Cl,-19%,+,x,x,u
CCOc1cc(C(=O)CSc2nnc(CNc3ccc(Cl)cc3)o2)ccc1NC(=O)CC,u,-87*,u,u,11µM*
O=C(c1ccccc1NS(=O)(=O)c1cccc([N+](=O)[O-])c1)N1CCCC1,5%,-79*,3%,-16%,x
COc1ccc(Br)cc1C(=O)Nc1ccc(NC(=O)c2ccco2)cc1,-1%,x,-7%,-3%,-14%
Oc1c(CN2CCOCC2)cc(CN2CCOCC2)c(O)c1CN1CCOCC1,-2%,-17,3%[46.1 µM],4%[46.1 µM],6%
COc1ccc(CCN2C(=O)CC(Cc3ccccc3)C2=O)cc1OC (stereo not drawn),-13%,u,x,x,11%
CCCC(=O)NC(c1ccccc1OC)c1ccc2cccnc2c1O (stereo not drawn),-12%,x,u,u,3.5µM*
O=C(NCC(c1cccs1)S(=O)(=O)c1cccs1)c1ccccc1F (stereo not drawn),12%,-1,1%[46.1 µM],x,x
COc1ccc(OCC(=O)N2CCC(c3nc4ccccc4s3)CC2)cc1,-43%,-30,0%[46.1 µM],u,x
COc1ccc(C(C[N+](=O)[O-])c2c(C)cc3ccccn23)c(OC)c1 (stereo not drawn),u,24,x,u,-9%
Cc1ccccc1NC(=O)CN1C(=O)NC2(CCCCCCC2)C1=O,-11%,-98*,4%,0%,24%
CC1=C(CCN2CCN(C3CCCC3)C(CCO)C2)C(C)(C)CCC1 (stereo not drawn),-12%,-37,-30%[46.1 µM],u,u
CCOc1ccc(C(=O)NCCc2sc3nc(-c4ccc(Cl)cc4)nn3c2C)cc1OCC,-24%,-25,8%[46.1 µM],x,x
